Source: PubChem
MEP2-GFP yeast = modulators of MEP2-GFP levels in yeast, primary screen, S. cerevisiae, multiplex flow cytometry, MLPCN library; AID 2016, 2009; GFP response vs DMSO, % at 10 µM; S. cerevisiae MEP2-GFP strain, 3 h; 100% = DMSO control level; 0.51% of 330,000 active;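 active = GFP response versus DMSO above a set limit, roughly screen mean plus 3 SD, cut at about 180% in these data; inconclusive = fewer than 70 cells counted for a yeast strain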;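 note: median GFP fluorescence of the barcode-gated MEP2-GFP cells per well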
AGP1 TOR yeast = modulators of AGP1-GFP expression in yeast TOR pathway, primary screen, cell-based, multiplex flow cytometry, S. cerevisiae, MLPCN library; GFP response vs DMSO, % at 10 µM; 3 h; GFP as percent of DMSO wells; 0.02% of 320,000 active;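 active = GFP response relative to DMSO above a set limit, near screen average plus 3 SD, cut at about 150% in these data; inconclusive = fewer than 70 cells counted for the yeast strain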;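 note: median GFP channel fluorescence of the gated AGP1 strain per well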
Efflux pump mplx = inhibitors of Candida efflux pumps in yeast, primary screen, S. cerevisiae, Nile Red, multiplex; S. cerevisiae Candida pump triplex; 0.44% of 330,000 active; inhibition, % at 10 µM;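 active = plate passing quality check with inhibition over a set limit, or well fluorescence over plate mean plus 4 SD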;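 note: Nile Red retained in pooled yeast measured as flow cytometry median fluorescence; higher means more Nile Red kept so more efflux inhibition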
RPL19A-GFP yeast = RPL19A-GFP expression modulators in yeast, primary screen, cell-based, S. cerevisiae, multiplex flow cytometry, MLPCN; S. cerevisiae RPL19A-GFP strain, 3 h; active compounds read low; 0.3% of 330,000 active; percent response vs DMSO, % at 10 µM; AID 2025, 2009;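 active = percent response vs DMSO below 50%; inconclusive = fewer than 70 events counted for the yeast strain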;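 note: median channel GFP fluorescence of the barcoded RPL19A-GFP strain; lower means less RPL19A-GFP as with rapamycin TOR inhibition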
LAP4-GFP MLPCN = modulators of LAP4-GFP expression in yeast, primary screen, S. cerevisiae, multiplex flow cytometry, MLPCN library; AID 2023, 2009; GFP response vs DMSO, % at 10 µM; 0.34% of 320,000 active; 3 h; median GFP as percent of DMSO wells;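 active = GFP response vs DMSO above a set limit, about the screen mean plus 3 SD, cut at about 150% in these data; inconclusive = under 70 cell events counted for the yeast strain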
CIT2 TOR yeast = modulators of CIT2-GFP expression in yeast, primary screen, S. cerevisiae, GFP fusion, multiplex flow cytometry, MLPCN library; S. cerevisiae CIT2-GFP strain, 3 h; 100 means same as DMSO wells; GFP response vs DMSO, % at 10 µM; 0.065% of 320,000 active; AID 2029, 2009;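 active = GFP response relative to DMSO above a set limit, near the screen mean plus 3 SD, cut at about 150% in these data; inconclusive = Fewer than 70 cells measured for a yeast strain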;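 note: ratio of well median GFP fluorescence to mean of DMSO wells on the plate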
Of the large screens only hits and unclear results are named; the others gave an inactive call; [ ] = dose if it differs, or a comment. Shown are actives, neighbours in structure and some others; about 1.3% of the full set was active somewhere.

Cc1cc(C(=O)O)cc(S(=O)(=O)Nc2c(C)nn(C)c2C)c1C	none
COc1cc(C(=O)OCC(=O)N2CCCC2)cc(OC)c1OC	MEP2-GFP yeast 324[may fluoresce violet], RPL19A-GFP yeast 47[may fluoresce violet], CIT2 TOR yeast inconclusive (no result: AGP1 TOR yeast)
COc1cccc(N2CC(=O)N(NC(=O)c3sc4nc(C)cc(C)c4c3N)CC2=O)c1	none
Cc1cc(NC(=O)Cn2cc(C(F)(F)F)cc(Cl)c2=O)no1	MEP2-GFP yeast 224[may fluoresce violet], CIT2 TOR yeast inconclusive
CC1O[C@@H](OC2C(COC3OC(CO)C(O)[C@H](O)C3O)OC(OC3CC[C@]4(C)C(CC[C@@]5(C)[C@@H]4CC=C4[C@@H]6CC(C)(C)CC[C@]6(CO)C(O)C[C@]45C)C3(C)C)C(O)C2O)C(O)C(O)C1O (some centres not stated)	none
COc1ccc(C(=O)NCCCNC(=O)c2cnccn2)cc1Br	none
O=c1c(C=NCC2CCCO2)c(-c2ccccc2)[nH]n1-c1ccc([N+](=O)[O-])cc1 (configuration not stated)	MEP2-GFP yeast inconclusive, AGP1 TOR yeast inconclusive, RPL19A-GFP yeast 35[may fluoresce violet], LAP4-GFP MLPCN inconclusive, CIT2 TOR yeast inconclusive
Cc1ccc(OCCN2CCN(C(=O)CCC(=O)Nc3nnc(CC(C)C)s3)CC2)cc1	MEP2-GFP yeast 354.5[may fluoresce violet], AGP1 TOR yeast inconclusive, RPL19A-GFP yeast 42.9[may fluoresce violet], CIT2 TOR yeast inconclusive
COc1ccc(CC(NC(C)=O)C(=O)NC2CCN(c3nnnn3-c3ccccc3)CC2)cc1 (configuration not stated)	MEP2-GFP yeast 205[may fluoresce violet], AGP1 TOR yeast inconclusive, RPL19A-GFP yeast 30[may fluoresce violet], CIT2 TOR yeast inconclusive
Cc1ccc(CCNC(=O)C2CCCN(S(=O)(=O)N3CC(C)CC(C)C3)C2)cc1 (configuration not stated)	none
COC(=O)c1ccc(OC(=O)CS(=O)c2ccccc2[N+](=O)[O-])cc1 (configuration not stated)	MEP2-GFP yeast 191[may fluoresce violet], LAP4-GFP MLPCN 220[may fluoresce violet], CIT2 TOR yeast inconclusive
c1ccc(C(c2nnnn2Cc2cccs2)N2CCN(C3CCCC3)CC2)cc1 (configuration not stated)	MEP2-GFP yeast 231[may fluoresce violet], AGP1 TOR yeast inconclusive, RPL19A-GFP yeast 33[may fluoresce violet], CIT2 TOR yeast inconclusive
Cc1cnccc1CN(C)C(=O)C1CCC(=O)N(Cc2ccccc2F)C1 (configuration not stated)	AGP1 TOR yeast inconclusive, RPL19A-GFP yeast 32[may fluoresce violet], CIT2 TOR yeast inconclusive
COc1ccc(C2/C=C\CN(C(=O)OCC3c4ccccc4-c4ccccc43)CC(=O)N2Cc2cccc(F)c2)cc1 (configuration not stated)	none (no result: MEP2-GFP yeast, AGP1 TOR yeast, RPL19A-GFP yeast, LAP4-GFP MLPCN, CIT2 TOR yeast)
Cc1ccc(NC(=O)COC(=O)c2ccc(F)cc2Cl)c(Br)c1	none
COCCN1C(=O)c2ccccc2C(C(=O)NCCN(C)C)C1c1ccc(F)cc1 (configuration not stated)	MEP2-GFP yeast 464[may fluoresce violet], CIT2 TOR yeast inconclusive
NS(=O)(=O)c1ccc(N2N=C(c3ccccc3)CC2c2ccccc2Br)cc1 (configuration not stated)	none (no result: MEP2-GFP yeast, AGP1 TOR yeast, RPL19A-GFP yeast, LAP4-GFP MLPCN, CIT2 TOR yeast)
CCCCN(Cc1cc2cc(OC)ccc2[nH]c1=O)S(=O)(=O)c1ccc(C)cc1	none
CC(C)(C)c1nc2ccc(NS(=O)(=O)c3ccc(F)c(F)c3F)cc2[nH]1	none
CC1CN(S(=O)(=O)c2csc(C(=O)Nc3ccccc3)c2)CC(C)O1 (configuration not stated)	none (no result: CIT2 TOR yeast)
Cc1ccc2c(c1)[C@H]1[C@H](CO2)[C@H](c2ccccc2)[C@]2(C)C(=O)Nc3cc(Cl)ccc3C(=O)N12	none
Cc1ccc(N(C(=O)CCCC(=O)Nc2ccccn2)C(C(=O)NC2CCCC2)c2ccc(O)cc2)cc1C (configuration not stated)	MEP2-GFP yeast 238
COC(=O)Cn1c(=O)c2c(nc(Br)n2Cc2ccccc2Cl)n(C)c1=O	MEP2-GFP yeast 265[may fluoresce violet], RPL19A-GFP yeast 36[may fluoresce violet], CIT2 TOR yeast inconclusive
Cc1nsc(Nc2ccccc2)c1C#N	none
Cc1ccc2nc(N3C(=O)C(O)=C(C(=O)c4cc5ccccc5o4)C3c3cccs3)sc2c1 (configuration not stated)	MEP2-GFP yeast 191.8
Cn1c(=O)c2c(nc(Br)n2Cc2ccccc2Cl)n(C)c1=O	none
CCOC(=O)C1=C(Cc2ccc(C)cc2)C(=O)c2ccccc2C1=O	LAP4-GFP MLPCN 168
COc1ccc(-c2nn(-c3ccccc3)cc2C(=O)NC2CC2)cc1	none
COc1ccc(NC(=O)CN(C)C(=O)Cc2ccc(S(=O)(=O)N3CCOCC3)s2)cc1	none
O=C(CCl)Nc1cn(-c2ccccc2)nc1-c1ccccc1	none
CCc1cc(/C(Cc2csc(C)n2)=N/O)c(O)cc1O	MEP2-GFP yeast 209[may fluoresce violet], RPL19A-GFP yeast 44[may fluoresce violet], CIT2 TOR yeast inconclusive (no result: AGP1 TOR yeast)
O=C(C1=C(O)C(=O)N(c2ncccn2)C1c1ccc(F)cc1)c1ccco1 (configuration not stated)	MEP2-GFP yeast 506[may fluoresce violet], RPL19A-GFP yeast 43[may fluoresce violet] (no result: AGP1 TOR yeast, LAP4-GFP MLPCN, CIT2 TOR yeast)
CC(NC(=O)/C(C#N)=C/c1ccc([N+](=O)[O-])o1)c1ccccc1 (configuration not stated)	MEP2-GFP yeast active[may fluoresce violet], LAP4-GFP MLPCN 894.7[may fluoresce violet], CIT2 TOR yeast inconclusive
C#CCOCCOCCOCCNc1nc(N2CCN(C(=O)CCCCCCCCCCNC(=O)[C@H](CCCN=C(N)N)n3cc(C[C@@H](C)CC)nn3)CC2)nc(N2CCN(C(=O)CCCCCCCCCCNC(=O)[C@@H]([C@H](C)CC)n3cc(CCCCCN)nn3)CC2)n1	Efflux pump mplx 4.8, LAP4-GFP MLPCN 192.6
Cc1cccn2c(=O)c3cc(C(=O)NCCC4=CCCCC4)n(C)c3nc12	AGP1 TOR yeast inconclusive, RPL19A-GFP yeast 30[may fluoresce violet], CIT2 TOR yeast inconclusive
COc1ccc(C(CNC(=O)Cc2c(F)cccc2Cl)N2CCCCC2)cc1 (configuration not stated)	MEP2-GFP yeast 299[may fluoresce violet], CIT2 TOR yeast inconclusive
Cc1nnc(SCC(=O)N(C)C2CCS(=O)(=O)C2)n1Cc1ccccc1 (configuration not stated)	MEP2-GFP yeast 269[may fluoresce violet], AGP1 TOR yeast inconclusive, RPL19A-GFP yeast 27[may fluoresce violet], CIT2 TOR yeast inconclusive
COC(=O)c1ccc(CSc2nc3scc(-c4cccs4)c3c(=O)[nH]2)o1	MEP2-GFP yeast 178.4[may fluoresce violet], AGP1 TOR yeast inconclusive, RPL19A-GFP yeast 38.9[may fluoresce violet], CIT2 TOR yeast inconclusive
Cn1nc(C(F)(F)F)c(C(=O)Nc2ccc(Cl)cc2)c1Cl	MEP2-GFP yeast 353[may fluoresce violet], RPL19A-GFP yeast 23[may fluoresce violet], CIT2 TOR yeast inconclusive
CC1(C)CC(=O)C(C(C2=C(O)CC(C)(C)CC2=O)c2cccs2)C(=O)C1 (configuration not stated)	MEP2-GFP yeast 185
NNc1nc2c(F)cccc2s1	none
CC(C)=CCN1CCN(Cc2cn(C(C)C)c3ccccc23)CC1CCO (configuration not stated)	none
Cc1ccc(N(C(=O)CNC(=O)c2ccco2)C(C(=O)NC2CCCC2)c2cccnc2)cc1C (configuration not stated)	MEP2-GFP yeast 195, LAP4-GFP MLPCN 186
Cc1cc(C)nc(NC(=O)c2ccc(Cl)cc2)n1	none
Cc1ccc(C)c(OCc2cc(C(=O)NC(C)c3cnn(C)c3)no2)c1 (configuration not stated)	AGP1 TOR yeast inconclusive, RPL19A-GFP yeast 25[may fluoresce violet], CIT2 TOR yeast inconclusive
[N-]=[N+]=NC[C@H](c1ccccc1)N1CCN(Cc2ccccc2)CCC1=O	none
COc1ccc(NC(=O)CSc2n[nH]c(-c3ccccn3)n2)cc1	MEP2-GFP yeast 314[may fluoresce violet], AGP1 TOR yeast inconclusive, RPL19A-GFP yeast 37[may fluoresce violet], CIT2 TOR yeast inconclusive
C=C(C)C1CC=C(C)/C(=N/NC(=O)CNc2ccc(OCC)cc2)C1 (configuration not stated)	MEP2-GFP yeast 207[may fluoresce violet], AGP1 TOR yeast inconclusive, CIT2 TOR yeast inconclusive
Cc1nc(Cl)c2c(n1)NC(=O)CO2	none
